Only some compounds are listed: those with a hit (about 4.7% of all), similar ones and a draw of the others.
ALR inh – human ALR oxidase inhibition via reduced H2O2; purified ALR, DTT oxidation, H2O2 HRP-luminol luminescence; P55789; inhibition, % (concentration not given with the values); 3.8% of 290,000 active;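 active = mean replicate inhibition above about 79%, with every replicate also reaching it, limit read from the data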
Target sequence (P55789 whole entry, looked up): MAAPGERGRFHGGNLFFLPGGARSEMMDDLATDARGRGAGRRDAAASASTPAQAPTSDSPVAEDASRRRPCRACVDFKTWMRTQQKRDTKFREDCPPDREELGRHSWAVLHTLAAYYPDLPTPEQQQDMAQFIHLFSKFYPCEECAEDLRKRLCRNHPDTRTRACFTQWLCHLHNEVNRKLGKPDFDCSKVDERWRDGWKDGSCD
PABP1 MLLE inh – blocks PAM2 peptide binding to the PABP1 MLLE domain | P11940 | inhibition, % at 20 µM | AID 588489 | 0.36% of 360,000 active | GST-MLLE / FITC-PAM2 fluorescence polarization; in the data active = inhibition above about 35%, passing the limit was not always enough;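 note: plate controls were DMSO wells with GST-MLLE for no effect and wells lacking GST-MLLE protein for full effect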
Efflux pump mplx – inhibitors of Candida antifungal efflux pumps expressed in yeast; S. cerevisiae Candida pump triplex, Nile Red efflux; 0.44% of 330,000 active; inhibition, % at 10 µM;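 active = plate passing quality check with inhibition over a set limit, or well fluorescence over plate mean plus 4 SD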;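 note: Nile Red retained in pooled yeast measured as flow cytometry median fluorescence; 0% = buffer negative control and 100% = Enniatin B positive control; higher means more Nile Red kept so more efflux inhibition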
eIF4H FP inh – inhibitors of RNA binding by human eIF4H; AID 2012; 0.94% of 290,000 active; eIF4H fluorescence polarization binding assay; Q15056; inhibition, % at 35 µM;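 note: calls also rest on retests at 20 µM and on dose response follow-up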
PABP FP inh – blocks human PABP binding to poly(A) RNA. P11940. fluorescence polarization. inhibition, % at 35 µM. 1% of 290,000 active. AID 2014;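 note: calls also rest on retests at 20 µM and on dose response follow-up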
SUMO HTRF inh – blocks human SUMOylation mediated by UBC9; 0.36% of 290,000 active; HTRF SUMOylation assay, SAE1/SAE2 + UBC9, in vitro; inhibition, % at 35 µM; P63279; AID 2006; in the data active = inhibition above about 50%, passing the limit was not always enough
Target sequence (P63279 whole entry, looked up): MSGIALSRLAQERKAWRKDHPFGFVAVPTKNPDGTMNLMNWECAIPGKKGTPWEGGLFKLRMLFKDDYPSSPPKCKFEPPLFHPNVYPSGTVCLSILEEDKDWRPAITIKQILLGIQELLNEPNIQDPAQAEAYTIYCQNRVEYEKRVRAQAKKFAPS
* hit, by the source's call; ? = inconclusive; . = no result shown; + = active, no number. Unless noted, the rule behind the calls is not given here.

SMILES	ALR inh	PABP1 MLLE inh	Efflux pump mplx	eIF4H FP inh	PABP FP inh	SUMO HTRF inh
COc1ccccc1NC(=O)c1cnc(SCC(=O)NCC2CCCO2)n(C)c1=O (stereo not given)	38.8	20.1	0.0	.	.	.
O=S(=O)(c1cccc(-c2cn3ccccc3n2)c1)N1CCCCC1	-10.1	-5.8	0.0	-8.8	11.1	0.0
CCN1C(=O)N(CC)c2cccc3cccc1c23	-15.2	-6.6	0.0	52.2	16.1	93.7
CN(CCOc1ccc(Br)cc1)CC(O)c1ccccc1 (stereo not given)	.	-3.5	5.3*	9.4	7.8	7.8
CC1=NN2C(=N)/C(=C\c3cc(C)n(-c4ccccc4)c3C)C(=O)N=C2S1	-3.5	7.4	-0.2	-2.7	-3.1	-12.6
CCN1C(=O)/C(=C2\SC(=S)N(NC(=O)c3ccccc3O)C2=O)c2ccccc21	4.3	38.7*	0.1	-15.2	20.6	-3.2
O=C(CSc1cccc2cccnc12)N/N=C/c1cccc(O)c1	34.3	3.2	-0.2	-3.0	0.3	15.2
CNC(=S)NNc1nncc2ccccc12	106.1*	12.6	-0.1	0.3	7.5	6.9
Cc1ccc(CN(C)C(=O)COc2ccc(S(=O)(=O)N3CCCC3)cc2[N+](=O)[O-])c(C)c1	-2.7	-18.7	0.0	.	.	.
CCNC(=O)CCSc1nc2cc(Cl)ccc2o1	90.3*	4.7	0.2	-16.1	-0.8	16.3
COC(=O)Cc1nnc(SCC(=O)Nc2ccccc2)c2ccccc12	97.7*	-2.1	-0.3	-11.5	2.3	0.5
COc1ccc(C2CC(c3cccs3)=Nc3ccccc3S2)cc1 (stereo not given)	-16.2	51.3*	-0.2	-5.4	-9.9	5.6
CCSc1nnc(NC(NC(=O)c2ccco2)(C(F)(F)F)C(F)(F)F)s1	-5.4	-0.2	0.0	2.9	-5.5	5.7
C=CCN1C(=O)/C(=C/c2ccc(O)cc2)S/C1=N/c1nccs1	-10.1	-99.3	-0.2	-8.4	3.3	-2.6
CC(=O)Nc1ccc(C(=O)CN2C(=O)NC3(CCOc4ccccc43)C2=O)c(F)c1 (stereo not given)	.	-11.9	0.0	.	.	.
O=C(Nc1cc2c3c(c1)CC(=O)N3CCC2)c1c(F)cccc1F	-0.4	-1.1	0.1	.	.	.
CCCN(CCC)C(=O)C(c1ccccc1)C1(O)CCCCC1 (stereo not given)	.	-5.3	.	.	.	.
Cc1cc(Nc2ccc(Cl)cc2)n(-c2ccccc2)n1	98.2*	-1.3	-0.1	3.8	4.6	5.6
CCC(=O)NCCSc1c[nH]c2ccccc12	56.4	4.6	0.1	5.2	8.6	-16.5
Cc1ccsc1CNC(=O)C1(C)CCN1C(=O)C(C)C (stereo not given)	.	-0.7	.	.	.	.
CCCCCC(=O)N1CC2(CC)CN(C(=O)CCCCC)CC(CC)(C1)C2=O	-7.2	-8.2	0.0	98.6*	91.6*	11.5
CCOC(=O)N1CCC(NC(=O)c2ccc3c(c2)N(CC)CCS3)CC1	37.3	38.0*	-0.1	.	.	.
CC(NS(=O)(=O)c1ccc(Br)cc1)C(=O)NCCc1ccccc1 (stereo not given)	-1.0	-6.5	-0.1	-7.2	9.1	14.3
O=C(NC1CCN(Cc2ccccc2)CC1)c1cccc(S(=O)(=O)Nc2ccc(SC(F)F)cc2)c1	99.0*	32.7	0.1	.	.	.
CC(=O)c1c(N2CCN(c3ccccn3)CC2)nc(=S)n(-c2ccccc2)c1C	0.8	16.0	-0.2	?	1.9*	10.2
SMILES	ALR inh	PABP1 MLLE inh	Efflux pump mplx	eIF4H FP inh	PABP FP inh	SUMO HTRF inh
c1ccc(COC2COC3C(OCc4ccccc4)COC23)cc1 (stereo not given)	.	-1.8	.	.	.	.
Cc1ccn2c(Nc3ccccc3C)c(-c3ccccn3)nc2c1	.	4.2	-0.1	14.9	3.7	-56.9
S=c1[nH]cc(-c2ccccc2)[nH]1	98.7*	23.9	-0.1	0.7	-0.8	23.5
O=C(C[n+]1cc(-c2ccc(Cl)cc2)n2c1CCC2)Nc1nc(-c2ccccc2)cs1	93.7*	-7.8	0.1	-0.1	-12.3	4.7
N#C/C(=C(/O)CSc1ncn[nH]1)c1nc2ccccc2[nH]1	10.7	-13.6	0.2	63.6	42.8*	19.4
S=C(CN1CCCC1=S)N1CCOCC1	-1.6	8.2	0.0	.	.	.
COc1cccc([C@@H]2CC=C(C(=O)O)CN2S(=O)(=O)c2ccc(C)cc2)c1	-2.2	-0.9	0.1	.	.	.
Cc1ccc(C(=O)NCC(=O)OC(C)C(=O)Nc2ccc(N(C)C)cc2)cc1C (stereo not given)	99.0*	16.7	0.0	-5.3	-4.4	-3.6
COc1ccc(C2=CSC3=NCCN23)cc1	53.4	-11.1	0.0	-3.9	1.8	12.1
COc1ccc(N2CCN(C(CNC(=O)c3ccco3)c3ccco3)CC2)cc1 (stereo not given)	90.8*	-16.2	0.1	.	.	.
O=C(Nc1nnc(C2CC2)o1)c1ccc(S(=O)(=O)N2CCCc3ccccc32)cc1	96.4*	11.8	0.5	16.8	8.8	-38.1
COCCCNC(=O)C(=O)NCC(c1ccco1)N1CCN(c2ccc(OC)cc2)CC1 (stereo not given)	31.2	-0.2	-0.1	-4.0	-2.4	4.6
O=C(NCC(c1cccnc1)N1CCN(c2ccc(F)cc2)CC1)c1ccc(F)cc1 (stereo not given)	97.9*	10.3	-0.1	3.1	8.9	1.9
Cc1nc(SCC(=O)N2CCCCCC2)[nH]c(=O)c1C	.	7.7	-0.1	.	.	.
CC1(C)C(=O)C2(CCCCC2)C(=O)OC1c1cccc([N+](=O)[O-])c1 (stereo not given)	-2.9	3.6	0.1	-6.8	-9.7	9.9
CN1CCN(/N=C/c2ccc(Br)cc2)CC1	-1.1	12.2	0.0	0.4	0.1	6.0
O=C(CCNC(=O)c1ccco1)NC(Cc1c[nH]c2ccccc12)C(=O)O (stereo not given)	.	-0.3	-0.2	.	.	.
CCNC(=S)NNc1nncc2ccccc12	98.6*	-10.0	-0.1	-20.0	2.8	3.1
COCCNC(=O)C1(C)CCCN(CC(=O)c2ccc(OC)cc2)C1 (stereo not given)	.	3.6	.	.	.	.
CC(NC(=O)c1ccc(N(C)C)cc1)C(c1cccs1)N1CCN(C)CC1 (stereo not given)	78.1*	-10.9	0.0	4.9	-9.3	2.1
CCCSc1nnc(NC(=O)CSc2nc3[nH]c(=O)cc(O)c3s2)s1	5.9	13.9	-0.3	.	.	.
O=[N+]([O-])c1ccc(N2CCN(c3cccc(Cl)c3)CC2)cn1	.	1.9	0.2	0.4	3.8	-0.9
Cc1ccc(OCc2cc(C(=O)NCC3COCCO3)no2)cc1C (stereo not given)	2.1	-5.6	0.0	-5.9	7.2	-0.5
O=C(NCC(c1cccnc1)N1CCN(c2ccc(F)cc2)CC1)c1ccc2c(c1)OCO2 (stereo not given)	48.0	3.5	0.1	-4.3	1.8	-5.1
COC(=O)[C@H](Cc1ccccc1)NC(=O)N1CCN(c2ccc(F)cc2)CC1	98.4*	-4.1	0.0	2.3	-9.2	20.1
Cc1nc2ccc(S(=O)(=O)NCC(=O)N(C)Cc3ccccc3)cc2s1	98.9*	33.9	0.3	7.1	4.5	2.1
O=C(O)c1ccc(COc2ccccc2/C=C2/NC(=O)N(c3cccc(Cl)c3)C2=O)cc1	-1.9	-4.9	-0.3	54.3*	+	37.1
CCc1cccc(CC)c1-n1c(SCC(=O)N2CCc3ccccc32)nc(O)cc1=O	11.7	5.5	-0.1	.	.	.

Bioassay records (PubChem)
